Compound activity as filed in PubChem BioAssay.
An excerpt weighted towards active compounds, which were near 2.3% of everything screened.
M1 PAM: human M1 muscarinic receptor positive allosteric modulators, primary screen, CHO-K1 cells, Fluo-8 calcium fluorescence, 1536-well. CHO-K1 hM1, ACh EC20; 0% = ACh EC20, 100% = maximal ACh. 360,000 tested, 0.088% active. activation, % at 3 µM. Muscarinic acetylcholine receptor M1 (Homo sapiens), P11229; in the data active means activation above about 19%, passing the limit was not always enough
Target sequence (P11229 whole entry, looked up): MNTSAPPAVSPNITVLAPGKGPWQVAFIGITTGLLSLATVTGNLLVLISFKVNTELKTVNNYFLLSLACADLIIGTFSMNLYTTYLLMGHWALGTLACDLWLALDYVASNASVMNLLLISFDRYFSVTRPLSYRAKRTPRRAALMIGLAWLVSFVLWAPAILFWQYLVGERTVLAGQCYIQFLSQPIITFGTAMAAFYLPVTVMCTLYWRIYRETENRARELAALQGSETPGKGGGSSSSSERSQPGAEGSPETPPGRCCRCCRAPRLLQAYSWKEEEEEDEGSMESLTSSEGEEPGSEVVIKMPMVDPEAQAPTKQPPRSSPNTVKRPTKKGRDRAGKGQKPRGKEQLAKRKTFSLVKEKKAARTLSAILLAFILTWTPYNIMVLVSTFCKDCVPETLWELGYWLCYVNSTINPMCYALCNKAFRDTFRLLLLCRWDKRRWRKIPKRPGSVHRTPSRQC
M1 PAM parental: nonselective calcium activators in parental CHO-K1 cells, primary screen, counter-screen for M1 PAM project, cell-based, Fluo-8 calcium fluorescence, full deck, 1536-well; ATP EC20; 0% at ATP EC20, 100% at ATP max; activation, % at 3 µM; 360,000 tested, 0.02% active; AID 602247, 2012;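 active means activation above the run cutoff, the mean activation of all test compounds plus 3 SD, cut at about 40% in these data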;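 further: peak over basal fluorescence ratio in a 140 s read after ATP addition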
M1 antag: human M1 muscarinic receptor antagonists, primary screen, CHO-K1 cells, Fluo-8 calcium fluorescence, 1536-well. inhibition, % at 3 µM. 360,000 tested, 1.3% active. AID 588852, 2011. CHO-K1 hM1, ACh EC80 antagonist;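 active means percent inhibition above its own plate's cutoff, namely the mean of that plate's compound wells plus 3 SD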;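 further: peak over basal fluorescence ratio during 140 s after agonist addition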
CHO-K1 Ca antag: M1 antagonist counterscreen hit in parental CHO-K1 cells. ATP-induced calcium, Fluo-8 fluorescence. inhibition, % at 3 µM. 360,000 tested, 0.6% active. AID 602250;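 active means inhibition above a per-plate cutoff, the plate's mean sample inhibition plus 3 SD, cut at about 24% in these data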
CHO-K1 Ca ag: counter-screen for M1 agonists: effect in parental CHO-K1 cells. Fluo-8 calcium fluorescence; scaled to maximal ATP response, vehicle zero. 360,000 tested, 0.48% active. AID 602248, 2012. activation, % at 3 µM; in the data active means activation above about 15%;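 further: untransfected CHO-K1 host cells lacking M1 receptor as counterscreen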
M1 ag: human M1 muscarinic receptor agonists, primary screen, Fluo-8 calcium fluorescence, CHO-K1 cells, HTS; Muscarinic acetylcholine receptor M1 (Homo sapiens), P11229; CHO-K1 hM1, agonist mode; 0% DMSO, 100% acetylcholine EC100; activation, % at 3 µM; 360,000 tested, 0.33% active; AID 588814, 2011;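 active means activation above the run's mean compound activation plus 3 SD, cut at about 16% in these data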;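 further: peak over basal fluorescence ratio within a 140 s kinetic read after compound addition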
Hits are given with their value; 0 = inactive.

SMILES	M1 PAM	M1 PAM parental	M1 antag	CHO-K1 Ca antag	CHO-K1 Ca ag	M1 ag
CC(C)C1CC(CCN)(c2ccccc2)CCO1 (stereo not given)	0	0	73.6	0	0	0
CN(c1ccccc1)S(=O)(=O)c1cccc(NC(=O)c2ccc(Cl)c([N+](=O)[O-])c2)c1	0	0	37	0	0	0
CCCCCn1c(=O)[nH]c2cc(C(=O)N3CCN(C(=O)OCC)CC3)ccc2c1=O	0	0	49	0	0	0
COc1cc(/C=N/n2cnnc2-n2nc(C)cc2C)cc([N+](=O)[O-])c1O	0	0	0	0	0	0
O=C(O)c1cccc(-n2nc(-c3ccc(Cl)c([N+](=O)[O-])c3)c3ccccc3c2=O)c1	0	0	0	0	0	0
CN(C)C1(CNC(=O)C2CCN(S(=O)(=O)c3cccc(C(F)(F)F)c3)CC2)CCCCC1	0	0	0	0	0	0
COc1ccc(CCNC(=O)/C(C#N)=C2\N=C(NC(=O)c3ccco3)c3ccccc32)cc1	0	0	0	0	0	0
O=C(c1ccccc1)c1ccc2ccccc2c1	0	0	0	0	0	0
CCn1c(SCC(=O)Nc2ccc(OC)cc2OC)nc2nc3c(cc2c1=O)COC(C)(C)C3	0	0	0	0	0	0
O=C(COc1ccc2ccccc2c1Br)Nc1ncn[nH]1	0	0	0	0	19	0
C1=C(CCNc2ncnc3nc[nH]c23)CCCC1	0	0	28	0	0	0
CC1=C(C(=O)N(C(C)C)C(C)C)CC(CC(=O)NC(c2ccccc2)c2ccccc2)C(=O)N1CCCN1CCCC1=O (stereo not given)	0	0	0	0	0	0
COC(=O)c1ccc(OCCCCN(C)Cc2ccccc2)cc1	0	0	31.3	0	0	0
O=C(CC1(O)C(=O)N(Cc2ccccc2)c2ccccc21)c1ccncc1 (stereo not given)	0	0	0	0	0	0
C[C@@H](NC(=O)c1nc[nH]c1C(=O)OCc1ccccc1)c1ccccc1	0	0	0	0	0	0
CC(C)NC(=O)CN1CCN(Cc2nc(-c3cccs3)no2)CC1	0	0	0	0	0	0
COc1ccccc1NC(=O)C1C2C=CC(C2)C1C(=O)NCc1cccnc1 (stereo not given)	0	0	0	26	0	0
COC(=O)c1ccc(C)c(-n2c(C)cc(C=O)c2C)c1	0	0	0	0	0	0
CCCn1c(=O)c(C(=O)NNC(=O)c2ccccc2Cl)c(O)c2ccccc21	0	0	0	0	21	30
CCOC(=O)C1CCCN(Cc2ccc(OCC)cc2)C1 (stereo not given)	0	0	0	0	0	31
CC(C)c1c(O)ccc2c1CC[C@H]1C(C)(C)CCC[C@]21C	0	0	0	26	0	0
COc1ccccc1C(=O)NCCC(=O)NCC1COc2ccccc2O1 (stereo not given)	0	0	0	0	0	0
COc1cc(C(=O)Nc2cccc(-n3cnnn3)c2)cc(OC)c1OC	0	0	0	0	0	0
CCOC(=O)N1CCN(C(=O)c2ccc3c(=O)n(CCOC)c(=O)[nH]c3c2)CC1	0	0	28	0	0	0
C=CCn1c(C(C)C)nc2ccccc21	0	0	0	0	17.6	0
SMILES	M1 PAM	M1 PAM parental	M1 antag	CHO-K1 Ca antag	CHO-K1 Ca ag	M1 ag
O=C(CSc1nc(=O)n(CCCN2CCOCC2)c2c1CCCC2)Nc1ccc(F)cc1	0	0	31	0	0	0
CCOC(=O)C1=C(NC(=S)NC(=O)c2ccccc2)c2ccccc2CC1(C)CC (stereo not given)	0	0	0	0	20	0
NC(=O)COC(=O)/C=C/c1cccc(Br)c1	0	0	0	0	0	0
Cc1ccnc(SCCn2c(N3CCOCC3)nc3c2c(=O)[nH]c(=O)n3C)n1	0	0	0	0	0	0
Cc1nn(-c2ccccc2)c2ncc(C(=O)c3cc(Cl)ccc3O)cc12	0	0	0	0	0	0
O=c1c2ccc(F)cc2sn1-c1ccccc1	0	0	0	0	0	16
O=C(Cn1cnc2c(NCc3ccccc3)ncnc21)NCc1ccccc1	0	0	0	0	0	0
COc1ccc2cc(C(=O)C3CCCN(Cc4cccc(C)n4)C3)ccc2c1 (stereo not given)	0	0	60	0	0	0
NC(=O)Cc1ccc(C(=O)c2ccccc2F)s1	0	0	0	25.3	0	0
COc1ccc(CN(C)CC(O)COC(c2ccccc2)c2ccccc2)c(OC)c1OC (stereo not given)	0	0	0	0	27.8	0
COc1ccc(NC(=O)COc2cccnc2[N+](=O)[O-])cc1OC	0	0	0	0	0	0
CCOC(=O)N1CCN(C(=O)c2cc(Cl)c(Cl)cc2C(=O)O)CC1	0	0	0	0	0	31.6
COC(=O)Cc1ccc(OC2(C)CCN(Cc3ccc(-c4ccccn4)cc3)C2)cc1 (stereo not given)	0	0	59	0	0	0
O=C1C(=C2CCc3ccccc32)Cc2ccccc21	0	0	0	0	0	0
COc1ccc(NC(=O)CN(C)C(=O)CCc2c[nH]c3ccccc23)cc1	0	0	0	0	0	0
CCN(CC)CCCOC(=O)C(c1ccccc1)c1ccccc1	0	0	101	0	0	0
CCN(CC)CC#CCC(O)(c1ccccc1)C1CCCC1 (stereo not given)	0	0	102	0	0	0
CC(C)(C)c1ccc(C(=O)NC2CCN(Cc3ccccc3)CC2)cc1	0	0	0	0	0	0
O=C(c1cc(-c2ccncc2)nc2ccc(Cl)cc12)N1CCN(Cc2ccc3c(c2)OCO3)CC1	0	0	0	0	0	0
Cc1ccc2nc(SCC(=O)N3CCC(Cc4ccccc4)CC3)nc(=O)n2c1	0	0	0	0	0	20
O=C(NN1C(=O)C2C3c4ccccc4C(c4ccccc43)[C@@H]2C1=O)c1ccccc1 (stereo not given in full)	0	0	0	0	0	0
COc1cc(CN2CCNC(=O)C2CC(=O)N2CCc3ccccc3C2)cc(OC)c1 (stereo not given)	0	0	0	0	0	0
NCC(O)CN(c1ccccc1)c1ccccc1 (stereo not given)	0	0	0	0	0	0
COc1ccc(C(=O)CSc2nnc(CN3CCCCC3)n2-c2ccc(F)cc2)cc1	0	0	0	0	20	17
CC[N+](C)(CC)CCOC(=O)C1c2ccccc2Oc2ccccc21	0	0	97	0	0	0
Cc1nn(C(C)C(=O)NCc2ccco2)c(C)c1[N+](=O)[O-] (stereo not given)	0	0	0	0	19	0
Cc1ccc(S(=O)(=O)N(C)CC(=O)Nc2nc3ccccc3s2)cc1	0	0	0	24	0	0
